HSF1 inhib: HSF1 inhibition | activity change, negative = inhibition, % at 7.5 µM (by protocol) | NIH3T3-HGL HSE-luciferase, MG132-induced, luminescence 8 h; active compounds read low | actives 0.77% (n = 300,000);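 active means more than half of replicate wells show activity change below -50%, luminescence cut by over half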;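 further: luciferase reports HSF-1 transcriptional activity via heat shock element; 0% = median of DMSO wells and -100% = zero luminescence signal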
HSF-1 act: increases HSF-1 driven luciferase reporter signal. activation, % at 9 µM. AID 504408. actives 1.7% (n = 300,000). NIH3T3-HGL HSF-1 luciferase reporter, MG132, 8 h; 100% = twice DMSO control signal;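 active means mean replicate activation of at least 50% with a set share of replicates each reaching 50%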;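 further: 0% = median of the neutral control wells and 100% = twice that signal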
AHR act: activates the human aryl hydrocarbon receptor. P35869. AHR-responsive luciferase reporter cells, luminescence. activation, % at 5 µM. actives 2.5% (n = 320,000). AID 2796; in the data active means activation above about 47%;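 further: 0% = vehicle wells and 100% = reference agonist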
Target sequence (P35869 whole entry, looked up): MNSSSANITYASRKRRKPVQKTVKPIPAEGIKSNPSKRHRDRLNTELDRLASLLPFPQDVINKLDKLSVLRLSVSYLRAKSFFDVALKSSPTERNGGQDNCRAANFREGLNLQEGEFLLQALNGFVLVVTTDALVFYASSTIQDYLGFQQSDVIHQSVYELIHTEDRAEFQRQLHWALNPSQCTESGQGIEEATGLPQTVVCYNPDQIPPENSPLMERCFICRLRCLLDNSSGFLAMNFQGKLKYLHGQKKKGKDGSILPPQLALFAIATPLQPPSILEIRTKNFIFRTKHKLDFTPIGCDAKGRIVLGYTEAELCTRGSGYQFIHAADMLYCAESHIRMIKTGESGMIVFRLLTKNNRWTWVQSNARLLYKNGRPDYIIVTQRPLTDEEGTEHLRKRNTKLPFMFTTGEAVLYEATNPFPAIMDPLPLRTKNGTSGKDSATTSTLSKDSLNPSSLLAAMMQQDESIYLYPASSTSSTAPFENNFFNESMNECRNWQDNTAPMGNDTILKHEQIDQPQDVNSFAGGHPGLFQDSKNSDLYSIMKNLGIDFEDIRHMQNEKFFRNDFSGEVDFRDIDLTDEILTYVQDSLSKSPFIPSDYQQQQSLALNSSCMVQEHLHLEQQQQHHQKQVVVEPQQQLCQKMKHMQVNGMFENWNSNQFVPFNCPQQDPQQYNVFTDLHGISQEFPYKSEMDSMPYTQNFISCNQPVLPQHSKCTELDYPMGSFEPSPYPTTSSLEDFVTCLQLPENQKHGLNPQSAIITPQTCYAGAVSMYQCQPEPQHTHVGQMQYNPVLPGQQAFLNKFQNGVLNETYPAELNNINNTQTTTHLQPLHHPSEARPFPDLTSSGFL
FXN GAA850 act: increases GAA850 frataxin promoter reporter activity; HEK293 lucGAA850 FXN promoter luciferase reporter, 24 h; percent of 10 µM SAHA response; AID 540364; activation, % at 6 µM; actives 0.56% (n = 360,000);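 active means activation above the average of all compounds screened plus 3 SD, cutoff fixed separately per campaign, cut at about 7.5% in these data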;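 further: 0% = DMSO wells and 100% = 10 µM SAHA wells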
* marks the source's active call; other numbers are inactive results; · = no result shown. An excerpt weighted towards active compounds, which were near 4.6% of everything screened.

SMILES | HSF1 inhib | HSF-1 act | AHR act | FXN GAA850 act
O=C(OCC(=O)N1CCOCC1)c1c(Cl)ccc(Cl)c1Cl | -3 | 5 | 48* | 3
CCn1c(=O)c(C(=O)NCc2cccnc2)c(O)c2ccccc21 | 2 | 9 | 56* | 2
COc1ccc(OC)c(NC(=O)COC(=O)COc2c(Cl)cc(Cl)c3ccc(C)nc23)c1 | -2 | 29 | 0 | 0
COc1ccc(-c2cc3cc(OC)c(OC)cc3cn2)cc1 | · | · | 65* | 6
O=C(Nc1ccccc1Cl)c1ccccc1Oc1ccc(C(F)(F)F)cc1[N+](=O)[O-] | 7 | 12 | 75* | -1
COc1ccc(OC)c(NC(=O)CCc2nnc3ccc(N4CCC(C)CC4)nn23)c1 | 3 | 1 | 2 | 1
Nc1cc(-c2ccco2)no1 | 37 | 72* | 3 | 1
CCc1ccc(NC(=O)Cn2c(=O)c3cccn3c3ccccc32)cc1 | -1 | 18 | 4 | 2
Cc1nn(-c2cccc(C(=O)O)c2)c(C)c1[N+](=O)[O-] | -1 | -8 | -2 | 0
COC(=O)c1ccc(/C=C(\C#N)c2ccccn2)cc1 | 43 | 86* | 0 | 5
CCC(C)(C)NC(=O)CN(C(=O)c1snc(C(N)=O)c1N)c1ccc2c(c1)OCCO2 | -5 | -10 | -3 | -9
OCC(CO)(CO)NC(=S)Nc1cc(Cl)cc(Cl)c1 | -7 | 8 | -2 | 0
COCCCN(Cc1ccco1)C(=O)CSc1nc2ncccc2[nH]1 | -55* | -64 | 3 | 1
O=C(O)CCNc1cc(N2CCN(C(=O)c3ccco3)CC2)c2noc3c2c1C(=O)c1ccccc1-3 | 0 | 1 | 57* | -2
Nc1c(S(=O)(=O)O)cc(NC(=O)c2ccccc2)c2c1C(=O)c1ccccc1C2=O | 1 | 15 | 24 | -3
CN1CCN(CCCN(Cc2cccs2)C(=S)Nc2ccc(Cl)cc2)CC1 | -2 | 6 | -1 | -1
O=C(CCc1nc2ccccc2[nH]1)N1CCc2ccccc2C1 | 2 | 17 | 5 | 0
CCOc1ccc(-c2nc(C#N)c(NCc3ccc4c(c3)OCO4)o2)cc1 | 7 | 5 | 56* | 2
Cc1ccc(NC(=O)c2cnc3ccccc3n2)cc1C | 23 | 62* | 24 | 3
COc1cc(OC)cc(-c2cc(N)n(S(=O)(=O)Cc3ccccc3)n2)c1 | 9 | -17 | 63* | 1
Cc1ccc(S(=O)(=O)NNC(=O)C2COc3ccccc3O2)cc1C (centres undefined) | -20 | -36 | 2 | 1
CCOC(=O)CSc1ccc(C(=O)NCCCN2CCOCC2)cc1[N+](=O)[O-] | -69* | -75 | -1 | 2
Cc1ccc(C2=NNC(c3ccc(Cl)cc3)=Nc3ccccc32)o1 | 1 | 20 | 50* | 4
Cc1ccc(CNC(=O)c2ccc(CS(=O)Cc3ccccc3Cl)o2)cc1 (centres undefined) | -1 | 4 | 3 | 0
Cc1ccc(C)c(NC2CCCCC2NS(=O)(=O)c2ccccc2)c1 (centres undefined) | 68 | 83* | 2 | 3
SMILES | HSF1 inhib | HSF-1 act | AHR act | FXN GAA850 act
CO/N=C1\CCn2c1c(C)c1ccccc12 | -8 | 7 | 5 | -1
CCc1onc(C)c1C(=O)Nc1ccc2c(c1)OCO2 | 1 | 1 | 58* | -1
Cc1ccc(-c2nn(-c3ccccc3)cc2/C=N/O)cc1 | -6 | -2 | 8 | 0
Cc1cc(N2CCCCC2)n2ncc(-c3ccccc3)c2n1 | -5 | -13 | 42 | -3
O=C(Nc1ccc(OC(F)(F)F)cc1)c1ccc2ccccc2n1 | 10 | 32 | 47* | 3
O=C(/C=C/c1ccccc1)NCCOc1ccccc1 | 12 | 22 | 1 | 6
Clc1ccc(COn2c(-c3ccccc3)nc3ccccc32)cc1 | 6 | 16 | 5 | 0
CC1CCc2c(sc(NC(=O)CSc3ncnc4c3cnn4-c3ccccc3Cl)c2C#N)C1 (centres undefined) | -31 | -46 | 5 | -2
C=CCN1C(=O)c2ccc(C(=O)N(C)CC(=O)Nc3ccc(Br)cc3C)cc2C1=O | -4 | -8 | 0 | 0
CSS(=O)(=O)c1cccc2cccnc12 | 54 | 78* | 2 | 0
Cc1occc1C(=O)Nc1cccc2ccccc12 | 57 | 73* | 25 | 4
CCOC(=O)c1c(C)oc2cc(Br)c(OC(=O)N3CCOCC3)cc12 | 15 | 26 | 52* | 1
Oc1ccc2ccccc2c1C=NNc1ccccn1 | 70* | 70* | · | 0
C=C(C)C(=O)Nc1nnc(-c2cccs2)s1 | 26 | 12 | 47 | 2
Cc1ccc(S(=O)(=O)NC[C@H]2O[C@@H](n3ccc(N)nc3=O)[C@H](O)[C@@H]2O)s1 | · | · | · | 1
O=[N+]([O-])c1cccc(/C=N/Nc2nc(N3CCOCC3)nc(N3CCOCC3)n2)c1 | -6 | 7 | 10 | 0
CC1CCN(C(=O)c2ccc3c(Cl)c4c(nc3c2)CCCC4)CC1 | 194 | 302* | 1 | -1
O=c1oc2ccccc2c(NCCc2ccccc2)c1[N+](=O)[O-] | 3 | 8 | 9 | -1
CCOC(=O)c1cnc2c(cnn2C)c1NCCCn1ccnc1 | -7 | -21 | 59* | 3
COc1ccc(CC(=O)Nc2cccc(SC)c2)cc1 | 5 | -6 | 2 | 2
Cc1cc(C)c(C)c(S(=O)(=O)ON2C(=O)c3ccccc3C2=O)c1C | 41 | 52* | 1 | 2
Cc1ccc(CCN2C(=O)CCC2(C)C(=O)NCc2cccnc2)cc1 (centres undefined) | 0 | -6 | 1 | 1
CCCn1c(SCC(=O)Nc2ccccc2Cl)nc(O)cc1=O | · | · | · | 1
Brc1ccc(CSc2nnc(-c3ccco3)o2)cc1 | 36 | 56* | -2 | 5
Cc1cccc(/C=C(\c2nc3ccccc3[nH]2)S(=O)(=O)c2ccccc2)c1 | 241 | 344* | · | -7
SMILES | HSF1 inhib | HSF-1 act | AHR act | FXN GAA850 act
COc1ccccc1NC(=O)C1=C(C)NC2=C(C(=O)CC(c3ccc(OC)c(OC)c3)C2)C1c1coc2ccccc2c1=O (centres undefined) | 30 | 67* | 6 | -2
Cc1ccc(NC(=O)Nc2ccc(F)c(Cl)c2)cc1 | 12 | 25 | 3 | 1
CCc1cc2c(SCC#N)ncnc2s1 | 19 | 80* | 0 | 1
COc1ccc(/C=C2\CCCCC2=O)cc1 | 3 | 22 | 0 | 0
CCN(CC)C(=O)C1CCCN(c2ccc([N+](=O)[O-])cc2/C=N/NC(=O)c2ccc([N+](=O)[O-])cc2)C1 (centres undefined) | -78* | -82 | 3 | 2
O=C(CSC(=S)N1CCCCC1)Nc1ncc2c(n1)CCCC2=O | -52* | -59 | 1 | 1
O=C(COc1ccc(Oc2ccccc2)cc1)NC1CCS(=O)(=O)C1 (centres undefined) | · | · | 1 | -2
Cc1ccc(-c2csc3nc(C)n(-n4c(C)ccc4C)c(=O)c23)o1 | 7 | 25 | -1 | -4
O=C(/C=C/c1ccc(Br)o1)NCCCN1CCOCC1 | -66* | -68 | -1 | 2
Cc1nc(NC2=NCN(Cc3cccnc3)CN2)nc2ccccc12 | · | · | · | 0
CCOC(=O)/C(C#N)=C/c1cc(C)n(-c2ccccc2)c1C | -70* | -74 | 3 | -10
